Data on 8 molecules can be found in PubChem BioAssay (Tox21).

Values without a mark were called inactive. Results filed as inconclusive are left out. The source made the active and inactive calls. Unless noted, calls follow the shape of the dose curve; as a rule, active = well fitted curve in the direction sought with a large enough effect in the repeat runs; inconclusive = weak or mixed curves; inactive = no such curve, though single readings can be large; an effect the other way counts as inactive or inconclusive.

A short description of experiment [1]: qHTS assay to test for compound auto fluorescence at 535 nm (green) in HEK293 cells (AID 720680). Also: % is scaled to controls: 0 for no effect and ±100 for the full control effect.
Experiment [2] can be described thus: qHTS assay to test for compound auto fluorescence at 460 nm (blue) in HEK293 cell free culture (AID 720681). Also: % is scaled to controls: 0 for no effect and ±100 for the full control effect. The procedure, abridged:
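Compounds were added to cell-free DMEM with 10% FBS and fluorescence read directly. The blue channel used 405 nm excitation and 460 nm emission, with triamterene as the reference fluorophore.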
On the technique in general: qHTS replaces the single test concentration by a dilution series.

The nature of experiment [3]: qHTS assay to test for compound auto fluorescence at 535 nm (green) in HEK293 cell free culture (AID 720682). Also: % is scaled to controls: 0 for no effect and ±100 for the full control effect. The procedure, abridged: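 Steps: dispense DMEM/10% FBS into empty wells; pin in compound or DMSO; measure fluorescence at 485/535 nm. Values are fluorescein equivalents.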
Experiment [4] is described as follows: qHTS assay to test for compound auto fluorescence at 590 nm (red) in HEK293 cell free culture (AID 720683). Also: % is scaled to controls: 0 for no effect and ±100 for the full control effect. The procedure, abridged:
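Cell-free wells of DMEM with 10% FBS received compound, and intrinsic fluorescence was read at excitation/emission 540/590 nm. Values expressed as equivalence to Rose Bengal sodium.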

The nature of experiment [5]: qHTS assay to test for compound auto fluorescence at 460 nm (blue) in HepG2 cell free culture (AID 720685). Also: % is scaled to controls: 0 for no effect and ±100 for the full control effect. The procedure, abridged: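 Compound (23 nL) or DMSO pinned into cell-free MEM with 10% FBS; blue fluorescence read at 405/460 nm excitation/emission, expressed as auto-fluorescence equivalency to triamterene.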
The nature of experiment [6]: qHTS assay to test for compound auto fluorescence at 535 nm (green) in HepG2 cell free culture (AID 720686). Also: % is scaled to controls: 0 for no effect and ±100 for the full control effect.
Experiment [7] in a line: qHTS assay to test for compound auto fluorescence at 460 nm (blue) in HepG2 cells (AID 720687). Also: % is scaled to controls: 0 for no effect and ±100 for the full control effect. In outline:
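HepG2 cells in MEM with 10% FBS, attached overnight at 37 C, were exposed to compound or DMSO for 1 hr at 37 C, 5% CO2. Blue fluorescence was read at 405/460 nm, with triamterene as reference fluorophore.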

Experiment [8] concerns the target Glucocorticoid receptor (Homo sapiens) (UniProt P04150). The experiment can be described thus: qHTS assay to identify small molecule agonists of the glucocorticoid receptor (GR) signaling pathway (AID 720691; active = well fitted activation curve with a large enough effect in the signal ratio in the repeat runs, not every such curve was filed as active; the % refers to the signal ratio; also: % is scaled to controls: 0 for no effect and ±100 for the full control effect). In outline: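 GR-bla HeLa cells carrying a GRE-driven beta-lactamase reporter, exposed to compounds for 18 h at 37 C. Reporter activation read as fluorescence after 2 h with LiveBLAzer B/G FRET substrate at room temperature.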

Experiment [9] is described as follows: qHTS assay to identify small molecule antagonists of the glucocorticoid receptor (GR) signaling pathway - cell viability counter screen (AID 720693). Also: % is scaled to controls: 0 for no effect and ±100 for the full control effect; nearly all actives have a fitted effect of over 55% in size.
Experiment [10] can be described thus: qHTS assay for identifying genotoxic compounds that show differential cytotoxicity against isogenic chicken DT40 cell lines with known DNA damage response pathways - wild type cell line (AID 743012). Also: nearly all actives have a fitted effect of over 60% in size. Also: potency is read from the fitted curve at half-maximal effect. In outline:
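Wild-type DT40 cells (300/well) exposed to compounds for 40 hours at 37 C/5% CO2. Viability read by CellTiter-Glo luminescence after 30 min at room temperature.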

Experiment [11] can be described thus: qHTS assay for identifying genotoxic compounds that show differential cytotoxicity against isogenic chicken DT40 cell lines with known DNA damage response pathways - Rev3 mutant cell line (AID 743014). Also: nearly all actives have a fitted effect of over 55% in size. Also: potency is read from the fitted curve at half-maximal effect.
A short description of experiment [12]: qHTS assay for identifying genotoxic compounds that show differential cytotoxicity against isogenic chicken DT40 cell lines with known DNA damage response pathways - Rad54/Ku70 mutant cell line (AID 743015). Also: nearly all actives have a fitted effect of over 60% in size. Also: potency is read from the fitted curve at half-maximal effect.
A short description of experiment [13]: qHTS assay to identify small molecule antagonists of the androgen receptor (AR) signaling pathway - cell viability counter screen (AID 743033; also: nearly all actives have a fitted effect of over 45% in size; also: potency is read from the fitted curve at half-maximal effect).
Experiment [14] in a line: qHTS assay to identify small molecule antagonists of the androgen receptor (AR) signaling pathway using the MDA cell line - cell viability counter screen (AID 743041; also: nearly all actives have a fitted effect of over 45% in size; also: potency is read from the fitted curve at half-maximal effect). In outline: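 MDA-kb2 AR-luc cells (MMTV-luciferase, AR/GR responsive) treated with compounds plus R1881 agonist for 16 h at 37C. CellTiter-Fluor added at 15.5 h; fluorescence read after 30 min in the same wells.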

Experiment [15] addresses Androgen receptor (Homo sapiens) (UniProt P10275). The experiment can be described thus: qHTS assay to identify small molecule antagonists of the androgen receptor (AR) signaling pathway (AID 743035; active = well fitted inhibition curve with a large enough effect in the signal ratio in the repeat runs, not every such curve was filed as active; the % refers to the signal ratio; also: potency is read from the fitted curve at half-maximal effect). In outline:
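HEK293 cells stably carrying UAS-beta-lactamase reporter, 2,000/well, given compounds plus R1881 agonist and incubated 16 h at 37C. LiveBLAzer B/G FRET substrate then added for 2 h at room temperature before fluorescence reading.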

Experiment [16] shares this target. The experiment can be described thus: qHTS assay to identify small molecule agonists of the androgen receptor (AR) signaling pathway using the MDA cell line (AID 743040; also: % is scaled to controls: 0 for no effect and ±100 for the full control effect; nearly all actives have a fitted effect of over 20% in size). In outline:
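MDA-kb2 breast carcinoma cells carrying MMTV-luciferase (responsive to AR and GR), plated 5 h then treated 16 h with compounds at 37C, 0% CO2. Read-out was ONE-Glo luminescence after 30 min at room temperature.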

Experiment [17] in a line: qHTS assay to test for compound auto fluorescence at 590 nm (red) in HepG2 cell free culture (AID 720684). Also: % is scaled to controls: 0 for no effect and ±100 for the full control effect. The procedure, abridged: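 Compound was pinned into wells holding MEM with 10% FBS and no cells, and red fluorescence was read at Ex/Em 540/590 nm. Signal is expressed as auto fluorescence equivalency relative to Rose Bengal sodium.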
Experiment [18] addresses Glucocorticoid receptor (Homo sapiens) (UniProt P04150). The experiment can be described thus: qHTS assay to identify small molecule antagonists of the glucocorticoid receptor (GR) signaling pathway (AID 720692; active = well fitted inhibition curve with a large enough effect in the signal ratio in the repeat runs, not every such curve was filed as active; the % refers to the signal ratio; also: potency is read from the fitted curve at half-maximal effect). The procedure, abridged: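 GR-bla HeLa cells carrying a GRE-driven beta-lactamase reporter received compound after 4 h plating, then dexamethasone (5 nM final). After 18 h at 37C, the FRET substrate was loaded for 2 h at room temperature and fluorescence read.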

The target of experiment [19] is Androgen receptor (Homo sapiens) (UniProt P10275). The experiment can be described thus: qHTS assay to identify small molecule antagonists of the androgen receptor (AR) signaling pathway using the MDA cell line (AID 743042; also: % is scaled to controls: 0 for no effect and ±100 for the full control effect; nearly all actives have a fitted effect of over 55% in size). The procedure, abridged: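 MDA-kb2 breast carcinoma cells carrying MMTV-luciferase (AR/GR responsive) were co-treated with compounds and the agonist R1881 for 16 h at 37C. Inhibition read as ONE-Glo luminescence; CellTiter-Fluor fluorescence measured in parallel for cytotoxicity.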
Androgen receptor (Homo sapiens), sequence (P10275 whole entry, looked up): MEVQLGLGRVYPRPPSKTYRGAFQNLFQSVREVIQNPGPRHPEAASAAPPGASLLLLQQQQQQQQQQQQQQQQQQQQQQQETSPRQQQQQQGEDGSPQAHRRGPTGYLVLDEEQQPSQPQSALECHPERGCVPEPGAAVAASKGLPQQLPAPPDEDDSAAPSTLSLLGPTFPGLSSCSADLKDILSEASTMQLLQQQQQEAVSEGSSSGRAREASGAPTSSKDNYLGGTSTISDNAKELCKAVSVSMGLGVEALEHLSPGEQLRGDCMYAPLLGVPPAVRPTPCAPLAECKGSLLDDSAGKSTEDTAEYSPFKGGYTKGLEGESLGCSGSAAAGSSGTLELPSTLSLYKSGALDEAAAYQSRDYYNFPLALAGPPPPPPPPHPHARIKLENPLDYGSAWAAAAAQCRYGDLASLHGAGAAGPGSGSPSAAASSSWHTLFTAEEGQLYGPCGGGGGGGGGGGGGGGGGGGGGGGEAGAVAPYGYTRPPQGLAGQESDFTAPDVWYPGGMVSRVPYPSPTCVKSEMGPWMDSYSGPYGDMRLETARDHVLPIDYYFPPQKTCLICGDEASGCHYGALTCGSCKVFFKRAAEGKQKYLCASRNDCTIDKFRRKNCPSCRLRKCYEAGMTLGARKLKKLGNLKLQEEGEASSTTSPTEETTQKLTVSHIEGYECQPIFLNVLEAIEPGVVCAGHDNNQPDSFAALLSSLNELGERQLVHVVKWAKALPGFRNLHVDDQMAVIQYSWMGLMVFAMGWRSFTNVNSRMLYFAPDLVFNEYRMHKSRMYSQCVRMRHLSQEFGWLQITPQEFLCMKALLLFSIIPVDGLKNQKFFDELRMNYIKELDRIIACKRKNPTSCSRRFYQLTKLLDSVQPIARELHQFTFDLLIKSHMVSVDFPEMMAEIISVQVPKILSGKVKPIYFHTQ

Glucocorticoid receptor (Homo sapiens), sequence (P04150 whole entry, looked up): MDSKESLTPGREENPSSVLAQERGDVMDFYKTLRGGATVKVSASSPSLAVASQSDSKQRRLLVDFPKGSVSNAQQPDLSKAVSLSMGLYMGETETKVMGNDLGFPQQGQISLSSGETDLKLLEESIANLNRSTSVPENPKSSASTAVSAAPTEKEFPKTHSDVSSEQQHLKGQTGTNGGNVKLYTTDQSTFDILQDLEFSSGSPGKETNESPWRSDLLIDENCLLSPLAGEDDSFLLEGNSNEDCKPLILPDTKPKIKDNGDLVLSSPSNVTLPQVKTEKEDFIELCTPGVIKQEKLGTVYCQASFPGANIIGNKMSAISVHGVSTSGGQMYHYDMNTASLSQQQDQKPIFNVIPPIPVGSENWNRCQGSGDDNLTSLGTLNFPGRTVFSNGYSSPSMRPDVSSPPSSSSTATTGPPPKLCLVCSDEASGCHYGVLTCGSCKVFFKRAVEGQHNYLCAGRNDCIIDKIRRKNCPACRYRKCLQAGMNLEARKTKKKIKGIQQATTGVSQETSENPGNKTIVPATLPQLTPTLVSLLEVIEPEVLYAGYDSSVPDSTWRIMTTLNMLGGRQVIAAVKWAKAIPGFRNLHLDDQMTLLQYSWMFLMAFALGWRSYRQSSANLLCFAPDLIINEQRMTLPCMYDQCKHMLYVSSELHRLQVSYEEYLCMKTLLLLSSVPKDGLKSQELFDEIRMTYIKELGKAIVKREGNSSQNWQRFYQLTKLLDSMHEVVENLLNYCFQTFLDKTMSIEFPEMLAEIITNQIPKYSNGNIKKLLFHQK

For `CC(C)C(O)(c1ccc(OC(F)(F)F)cc1)c1cncnc1` (stereo unspecified), the molecule was classed as inactive in [1], in experiment [3], in [4] and in [6]. The Potency result in experiment [2], in experiment [5], in experiment [7], in experiment [8], in experiment [9] and in experiment [13] was “inactive” each time. For the same molecule, the Potency entry in experiment [14] is “inactive”. In addition, the Potency in experiment [10] is 48.4 µM (active); in experiment [11] it was 27.2 µM (active); in experiment [12] it was 48.4 µM (active).
In the case of `CC(=O)c1ccc([N+](=O)[O-])cc1`, the call in [1], in experiment [3], in experiment [4] and in experiment [6] was inactive. Also, the Potency entry in experiment [2], in experiment [5], in experiment [7], in experiment [8], in [9] and in experiment [10] was “inactive” each time. Further, the Potency result in experiment [11], in experiment [12], in experiment [13] and in experiment [14] was “inactive” each time.
Take `COc1cc(C(=O)NC2CCN(C)CC2)ccc1Nc1ncc2c(n1)N(C1CCCC1)CC(F)(F)C(=O)N2C`: the call in experiment [1], in [3], in experiment [4], in experiment [6] and in experiment [16] was inactive. In addition, the Potency entry in [2], in experiment [5] and in experiment [7] was “inactive” in each case. The Potency in experiment [10] was 0.0044 µM (active); in experiment [11] it was 0.0025 µM (active); in experiment [12], 0.0056 µM (active); in [13], 15.9 µM (active); in experiment [15], 3.2 nM (active); in experiment [14] it was 62.8 µM (active).
In the case of `CCOC(=O)C1=C(C)NC(C)=C(C(=O)OC)C1c1cccc(Cl)c1Cl` (stereo unspecified), the molecule was classed as inactive in [1], in [3], in experiment [4], in experiment [17] and in experiment [6]. The Potency entry in experiment [2], in experiment [8], in experiment [9], in [13] and in experiment [14] was “inactive” throughout. Also, the figures for the Potency in [18] and in [10] were 10.7 µM (active) and 23.7 µM (active), respectively.
On to `O=c1cc(-c2ccccc2)oc2cc(O)cc(O)c12`, for which the call in [1], in experiment [3], in experiment [4], in experiment [6] and in [16] was inactive. The Potency result in [2], in experiment [5], in [7], in experiment [8], in [13] and in [14] was “inactive” in each case. The Potency result in [19] is “inactive”. In addition, the Potency in [18] is 19.5 µM (active); in experiment [10] it was 54.5 µM (active); in [11], 48.6 µM (active); in [12], 24.3 µM (active).
For `CC1(C)[C@@H](OC(=O)CCC(=O)O)CC[C@]2(C)[C@H]3C(=O)C=C4[C@@H]5C[C@@](C)(C(=O)O)CC[C@]5(C)CC[C@@]4(C)[C@]3(C)CC[C@@H]12`, in experiment [1], the fluorescence, % of fluorescein was -0.0149% [at 18.6 µM]. Also, the fluorescence, % of fluorescent control was -0.141% [at 18.6 µM] in experiment [2], 0.073% [at 18.6 µM] in experiment [4], 0.0251% [at 18.6 µM] in experiment [5] and -0.0128% [at 18.6 µM] in experiment [7]. Moreover, in experiment [3], the activity change is -0.0002% [at 18.6 µM]. Moreover, the fluorescence, % of fluorescein control in experiment [6] is 0.0091% [at 18.6 µM]. The Potency entry in experiment [8], in [18], in experiment [9], in [10], in [11] and in [12] was “inactive” throughout. Moreover, in experiment [14], the Potency result was “inactive”.
With `O=Cc1c2ccccc2c(Cl)c2ccccc12`, the molecule was called inactive in experiment [1], in [3], in experiment [4] and in experiment [6]. The Potency entry in [2], in experiment [5], in experiment [7], in experiment [8], in experiment [18] and in experiment [9] was “inactive” throughout. Besides, the Potency entry in [11], in experiment [12], in experiment [13] and in [14] was “inactive” each time.
`CN1C(C(=O)Nc2ccccn2)=C(O)c2sccc2S1(=O)=O`: the fluorescence, % of fluorescein in experiment [1] was -0.0339% [at 18.6 µM]. Moreover, the fluorescence, % of fluorescent control in experiment [2] is 2.91% [at 18.6 µM]; in experiment [4], 0.306% [at 18.6 µM]; in [5], 0.579% [at 18.6 µM]; in experiment [7], 0.333% [at 18.6 µM]. For the same molecule, in experiment [17], the fluorescence, % of Rose Bengal is -0.0396% [at 18.6 µM]. Moreover, the fluorescence, % of fluorescein control in experiment [6] is -0.0069% [at 18.6 µM]. In addition, the Potency entry in experiment [8], in experiment [18], in experiment [9], in [10], in experiment [12] and in [14] was “inactive” in each case.
